# Experimental data taken from PubChem BioAssay AID2734 (National Center for Advancing Translational Sciences (NCATS), 2010).
# Inconclusive results are not listed. Active and inactive are the calls of the source. Calls come from the whole dose curve; as a rule, active = well fitted inhibition curve with a large enough effect; inconclusive = small, poorly fitted or top-dose-only effect, or effect the other way; inactive = no such curve, though single readings can be large or run the other way.
# Assay: High Content Assay for Compounds that inhibit the Assembly of the Perinucleolar Compartment: DNA Intercalation/PicoGreen Displacement Assay
# Settings: fluorescence (intercalation counter-screen); series mostly up to 57.1 µM; activity change, negative = displacement: at the top concentration
# Source text: High Content Assay for Compounds that inhibit the Assembly of the Perinucleolar Compartment
# NIH Chemical Genomics Center [NCGC]
# NIH Molecular Libraries Probe Centers Network [MLPCN]
# Assay Submitter (PI): Sui Huang, Northwestern University, Feinberg School of Medicine, Cell and Molecular Biology, Chicago, Illinois.
# The perinucleolar compartment (PNC) is a non-membrane-bound nuclear subdomain that is associated with but structurally distinct from the nucleolus. The PNC is a heritable trait, in which the number of PNCs per cell in daughter cells often mimics that of their mother cells. The PNC is heterogeneous in shape, is stable through interphase, disassembles during mitosis, and reassembles in early G1. The PNC is concentrated with newly synthesized RNA polymerase III (pol III) RNAs (MRP RNA, RNAse P H1 RNA, hY RNAs[hY1, 2, 5], Alu RNA, and SRP [7SL] RNA) and RNA binding proteins (nucleolin, PTB, CUG-BP, KSRP, Raver1, Raver2, and Rod).
# Extensive in vitro studies have shown that the PNC is unique to tumor cells and preferentially forms in tumor cells derived from solid tissues. Examination of cancer cell lines from various origins and malignant capacities has shown that PNC prevalence correlates with the malignancy of tumors and has the potential to be developed as a pan-cancer prognostic marker.
# Although the PNC is associated with a DNA locus and a handful of components have been identified, much remains to be investigated regarding the structure and function of the PNC and its mechanistic link to cancer. We have previously shown that PNC prevalence reduction is a valid strategy to identify compounds that can be used to study the structure and function of the PNC. It is necessary, however, to create a screening platform that is able to test a large number of compounds in an automated fashion. Here we report the development and robustness of an automated whole-cell phenotypic image-based screening assay that is capable of identifying such compounds.
# Therefore, we conducted a DNA intercalation/displacement assay on the lead candidates in order to exclude compounds with this mechanism of action. PicoGreen is a DNA intercalator that becomes excitable at 488 nm and emits at 520 nm when bound to DNA. Compounds which displace the dye will decrease fluorescence intensity and were considered DNA intercalators/displacers. In order to rule out potential fluorescence artifacts, a measurement of compound plus DNA only was also calculated.
# 1. A supercoiled plasmid (pBR322) was diluted to 200 ng/ml in TE and 2 ul was dispensed into 1536 well black plates Multidrop Combi.(ThermoFisher).
# 2. Followup compounds dissolved in 100% DMSO were transferred using a pintool (23 nl).
# 3. Compounds were incubated in the presence of DNA for 30 minutes at room temperature.
# 4. A baseline signal was measured using an Envision PMT based plate reader using a 488 nm excitation filter and a 520 nm emission filter.
# 5. The PicoGreen dye (Invitrogen) was diluted in TE and 2 ul/well was dispensed to the 1536 well plate using a Multidrop Combi.
# 6. Plates were incubated at 37 C for 10 minutes prior to being read on the envision plate reader. 100 ng/ml of Propidium Iodide was used as the positive intercalation control.
Structure (SMILES),"activity change, negative = displacement",Potency
CCOC(=O)CSc1nc2c(sc3ccc([N+](=O)[O-])cc32)c(=O)n1Cc1ccco1,24.2% (inactive),–
CSc1nc(-c2ccc(C)cc2)nc(C(Cl)Cl)n1,47.4% (inactive),–
Nc1cccc(-c2nc3ccc(N)cc3s2)c1,-8.75% (inactive),–
COC(=O)c1ccc(CSc2ccccc2C)o1,8.83% (inactive),–
CC(/C=C/c1ccccc1)=N/NC(=O)c1cc([N+](=O)[O-])cc([N+](=O)[O-])c1,-6.33% (inactive),–
Cc1ccc(Cl)cc1N(CC(=O)N1CCCCCC1)S(C)(=O)=O,9.65% (inactive),–
O=C(Nc1ccc(NC(=O)C2CC2)cn1)c1ccccc1Cl,-4.55% (inactive),–
C/C(=N/OCO/N=C(/C)c1ccc(F)cc1)c1ccc(F)cc1,11.4% (inactive),–
CCN(CC)C(=S)SSC(=S)N(CC)CC,36% (inactive),–
CC(=O)/C(C#N)=C1\NC(=O)C(Cc2ccc(C)c(C)c2)S1 (configuration not stated),13.5% (inactive),–
Cc1cc(C)c(S(=O)(=O)/N=C2/C=C(Sc3ncn[nH]3)C(=O)c3ccccc32)cc1C,–,12.6 µM (active)
O=C1C(=O)c2ccc(-c3ccccc3)cc2-c2ccccc21,–,4.47 µM (active)
CCN(CC)c1ccc(N=Cc2ccccc2[N+](=O)[O-])cc1,–,3.16 µM (active)
O=C1C(Nc2ccccc2)=C/C(=N/S(=O)(=O)c2cccs2)c2ccccc21,–,2.82 µM (active)
O=[N+]([O-])c1cc(/C=N/Nc2nc3ccccc3[nH]2)c(O)cc1O,–,22.4 µM (active)
O=C1C(=Cc2cccs2)C(=O)c2ccccc21,-20.6% (inactive),–
CC(=O)Nc1ccc(S(=O)(=O)Oc2ccc3c(c2)C(C)=CC(C)(C)N3)cc1,-2.67% (inactive),–
O=C(Nc1cccnc1)c1cccs1,1.26% (inactive),–
O=c1[nH]cnc2c1C(c1ccccc1[N+](=O)[O-])c1c(nc[nH]c1=O)O2,6.43% (inactive),–
CCOC(=O)NC1(Nc2ccc(C)cc2)Oc2ccccc2O1,11.9% (inactive),–
CCOC(=O)c1c(NC(=O)c2c(-c3ccccc3)noc2C)sc(C)c1-c1ccccc1,11.5% (inactive),–
Cc1ccc(NC2=C/C(=N/S(=O)(=O)c3cccs3)c3ccccc3C2=O)cc1,–,3.55 µM (active)
Cc1cc(=O)[nH]c(N=N/C(=N/Nc2ccccc2C)c2ccccc2)n1,–,2 µM (active)
CSc1nnc2c3ccccc3n(CCc3ccccc3)c2n1,27.3% (inactive),–
Cc1ccccc1C(=O)NNC(=S)Nc1cccc(C(F)(F)F)c1,6.92% (inactive),–
Nc1ccc2c(c1)C(=O)C(=O)c1ccccc1-2,–,12.6 µM (active)
CCCNC1=C(N(C(C)=O)c2cccc(F)c2)C(=O)c2ccccc2C1=O,-5.87% (inactive),–
